Assay outcomes deposited in PubChem BioAssay by several laboratories.
Sampled rows, rich in hits. Any-hit rate of the full collection: about 1.3%.
3CLpro inhibitor – SARS-CoV 3CLpro protease inhibition. inhibition, % at 6 µM. recombinant SARS-CoV 3CLpro, quenched FRET peptide cleavage. 290,000 compounds, 0.14% hits; in the data active means inhibition above about 12%
Vc quorum ag – inducers of Vibrio cholerae quorum light production without autoinducers | V. cholerae BH1578 lux reporter, luminescence, 6 h | AID 588436 | activation, % at 18.7 µM | 350,000 compounds, 0.16% hits; in the data active means activation mostly above about 9.7%, no sharp cut-off
PriA SSB inh – blocks PriA binding to SSB C-terminal tail; AlphaScreen SSBct-PriA binding, biotinylated peptide; inhibition, % at 33 µM; 430,000 compounds, 0.6% hits; AID 1272365; in the data active means inhibition mostly above about 37%, no sharp cut-off; inactive means mostly below about 20%;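 further: plate controls were negative control peptide for no effect and reference peptide for full effect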
CCHFV vOTU inh – CCHFV vOTU protease inhibition | Pep-AMC fluorescence | inhibition, % at 11.5 µM | 370,000 compounds, 0.55% hits | AID 651958; in the data active means inhibition above about 30%; further: 0% = vehicle wells with enzyme and 100% = no enzyme wells
TcdB inh – inhibitors of Clostridioides difficile toxin B glycohydrolase; P18177; TcdB glycohydrolase enzymatic assay, plate reader; inhibition, % at 9.99 µM; 350,000 compounds, 0.24% hits; AID 652162; in the data active means inhibition above about 10%
Target sequence (P18177 whole entry, looked up): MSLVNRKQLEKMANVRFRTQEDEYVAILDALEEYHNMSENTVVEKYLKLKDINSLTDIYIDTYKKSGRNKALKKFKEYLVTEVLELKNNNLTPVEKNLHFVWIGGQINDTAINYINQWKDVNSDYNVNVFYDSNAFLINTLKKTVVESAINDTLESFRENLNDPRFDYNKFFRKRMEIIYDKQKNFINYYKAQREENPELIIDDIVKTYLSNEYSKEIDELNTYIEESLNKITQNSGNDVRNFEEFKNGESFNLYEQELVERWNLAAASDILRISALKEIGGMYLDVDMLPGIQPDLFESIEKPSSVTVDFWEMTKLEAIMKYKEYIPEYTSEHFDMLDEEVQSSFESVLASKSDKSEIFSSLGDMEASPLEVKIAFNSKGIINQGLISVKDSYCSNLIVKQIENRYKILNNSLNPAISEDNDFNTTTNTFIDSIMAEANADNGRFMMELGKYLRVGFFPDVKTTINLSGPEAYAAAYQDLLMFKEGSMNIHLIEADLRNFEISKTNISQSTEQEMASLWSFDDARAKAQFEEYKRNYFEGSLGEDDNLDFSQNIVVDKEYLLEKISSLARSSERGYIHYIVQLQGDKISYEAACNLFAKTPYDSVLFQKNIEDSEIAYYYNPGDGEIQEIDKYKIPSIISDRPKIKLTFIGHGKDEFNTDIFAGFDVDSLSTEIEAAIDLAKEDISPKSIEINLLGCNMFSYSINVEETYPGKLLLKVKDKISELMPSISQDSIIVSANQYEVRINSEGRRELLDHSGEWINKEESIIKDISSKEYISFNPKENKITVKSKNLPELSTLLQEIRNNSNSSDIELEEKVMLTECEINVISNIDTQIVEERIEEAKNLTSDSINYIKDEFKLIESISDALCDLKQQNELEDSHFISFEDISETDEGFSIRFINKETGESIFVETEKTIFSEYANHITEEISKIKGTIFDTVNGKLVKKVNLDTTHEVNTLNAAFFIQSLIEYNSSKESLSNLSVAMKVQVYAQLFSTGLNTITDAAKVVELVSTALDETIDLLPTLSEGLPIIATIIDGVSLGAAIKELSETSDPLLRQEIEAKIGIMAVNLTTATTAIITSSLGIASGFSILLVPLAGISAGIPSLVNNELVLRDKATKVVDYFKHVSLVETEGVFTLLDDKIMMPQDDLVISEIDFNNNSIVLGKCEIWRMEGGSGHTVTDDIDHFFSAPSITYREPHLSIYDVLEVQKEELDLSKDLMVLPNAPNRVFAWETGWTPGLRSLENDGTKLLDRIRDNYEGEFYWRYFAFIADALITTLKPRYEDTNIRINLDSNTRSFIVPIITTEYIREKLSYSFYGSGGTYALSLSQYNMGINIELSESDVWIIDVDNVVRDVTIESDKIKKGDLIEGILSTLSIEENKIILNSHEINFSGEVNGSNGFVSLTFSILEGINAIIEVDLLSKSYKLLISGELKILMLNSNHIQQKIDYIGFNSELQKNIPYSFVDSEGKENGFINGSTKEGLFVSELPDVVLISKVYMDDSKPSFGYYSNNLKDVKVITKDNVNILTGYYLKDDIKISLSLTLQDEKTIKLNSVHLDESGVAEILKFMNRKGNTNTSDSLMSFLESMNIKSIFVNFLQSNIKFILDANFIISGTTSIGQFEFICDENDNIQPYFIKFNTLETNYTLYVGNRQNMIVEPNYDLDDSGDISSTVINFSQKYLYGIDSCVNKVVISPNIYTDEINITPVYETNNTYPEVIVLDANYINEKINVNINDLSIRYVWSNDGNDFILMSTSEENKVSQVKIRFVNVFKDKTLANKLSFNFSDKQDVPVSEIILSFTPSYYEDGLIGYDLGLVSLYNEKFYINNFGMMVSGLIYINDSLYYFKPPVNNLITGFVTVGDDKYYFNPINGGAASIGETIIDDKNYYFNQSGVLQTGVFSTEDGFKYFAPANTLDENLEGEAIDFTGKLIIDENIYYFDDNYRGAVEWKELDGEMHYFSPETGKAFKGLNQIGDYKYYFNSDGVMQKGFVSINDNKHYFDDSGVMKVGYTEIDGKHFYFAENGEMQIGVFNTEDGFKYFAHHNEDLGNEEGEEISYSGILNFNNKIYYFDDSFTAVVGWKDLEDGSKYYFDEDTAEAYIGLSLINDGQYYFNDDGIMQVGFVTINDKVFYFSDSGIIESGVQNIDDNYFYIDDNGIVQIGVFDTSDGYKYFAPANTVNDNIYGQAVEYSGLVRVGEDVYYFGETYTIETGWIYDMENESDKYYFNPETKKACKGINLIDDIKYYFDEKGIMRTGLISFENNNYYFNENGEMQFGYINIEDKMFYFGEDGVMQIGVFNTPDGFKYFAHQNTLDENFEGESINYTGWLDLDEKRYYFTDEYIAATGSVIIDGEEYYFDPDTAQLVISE
DUSP3 inh – inhibitors of human VHR1 phosphatase (DUSP3) | P51452 | recombinant VHR phosphatase, pNPP absorbance | 290,000 compounds, 0.52% hits | inhibition, % at 13.3 µM; in the data active means inhibition above about 50%
* hit, by the source's call; i = inactive; · = no result shown; + = active, no number; ! = not confirmed by another sample.

SMILES	3CLpro inhibitor	Vc quorum ag	PriA SSB inh	CCHFV vOTU inh	TcdB inh	DUSP3 inh
O=C(CCC1CCN(Cc2ccc(Cl)cc2)CC1)NC1CC1	-9.7	0.5	-3.8	-6.3	1.4	69.7
Fc1cccc(Cl)c1Cn1ncc2ccccc21	2.0	-1.0	-20.2	1.9	1.1	53.0*
O=C(Cn1nc(-c2cccs2)ccc1=O)Nc1nc(-c2cccnc2)cs1	·	·	6.0	·	·	·
CCNC(=S)NNC(=O)c1ccccn1	-4.5	-0.6	92.5*	-2.4	·	-2.5
Oc1cccnc1N=Cc1c(O)ccc2ccccc12	·	·	58.0*	·	·	·
C=c1cc(C)n(CC(=O)NCCc2ccccc2)c(=O)c1=C1N=C(c2cccc(Cl)c2)NO1	·	·	-8.0	·	·	·
O=C(COC(=O)c1cccc(O)c1)Nc1nnc(-c2ccccc2)o1	·	-5.6	43.2*	-6.1	1.4	·
Oc1cc(Nc2ccccc2)cc2cccnc12	·	i	64.7*	2.1	1.0	·
CC(=NNC(=O)c1nnn(-c2nonc2N)c1C(C)C)c1cc(C)sc1C	·	·	-2.4	·	·	·
O=C(Cn1ncccc1=O)NCc1ccccc1Cl	·	·	-24.0	·	·	·
CCC(C)NC(=O)Nc1ccccc1F (stereo not drawn)	2.3	-0.4	-9.5	2.8	·	1.3
CCOc1ccc2c(c1)C(C)=CC(C)(C)N2C(=O)Nc1ccccc1	-2.1	-12.5	44.3*	·	·	11.6
O=C(CSc1cccc2cccnc12)N/N=C/c1cccc2ccccc12	·	·	i	·	·	·
O=C(NC1CC2CCCC(C1)N2Cc1ccccc1)c1cccc(F)c1 (stereo not drawn)	-1.3	0.6	-21.5	-14.4	0.6	55.7*
CC(Cc1ccco1)NC(=O)CSCc1ccccc1 (stereo not drawn)	·	·	-10.0	·	·	·
CCC(CC)NC(=O)CCc1nc2ccccc2c(=O)[nH]1	-2.9	-12.5	-0.1	-9.4	·	51.4*
COc1ccc(OC)c(N2CC(c3nc(-c4ccncc4)no3)CC2=O)c1 (stereo not drawn)	·	·	-2.0	·	·	·
CCN(c1ccc(NC(=O)COC(=O)c2cc3ccccc3oc2=O)cc1)C(C)C	-2.0	-0.5	54.1*	9.9	-0.4	-2.6
CCc1ccc(Nc2ccc(S(=O)(=O)N3CCOCC3)cc2[N+](=O)[O-])cc1	-2.6	-0.2	61.0*	-12.2	·	38.4
Nc1ccnc(-c2ccccn2)n1	·	·	151.0*	·	·	·
Cc1ccccc1NC(=O)c1cc2ccccc2o1	-2.3	i	-10.3	-7.5	2.5	5.8
CC(O)C(=O)N/N=C/c1cccc2ccccc12 (stereo not drawn)	3.4	-0.3	·	13.2	1.2	-5.3
COc1ccc(Cl)cc1NC(=O)CSc1nnc(-c2ccco2)o1	-1.3	0.8	-0.6	3.5	18.8*	10.5
COC(=O)c1sccc1NC(=O)Nc1cccc(C)c1	3.4	i	-10.1	-1.8	1.2	50.0*
Cc1ccc2sc(NNC(=O)c3nc4ccccc4s3)nc2c1C	·	·	58.0*	·	·	·
SMILES	3CLpro inhibitor	Vc quorum ag	PriA SSB inh	CCHFV vOTU inh	TcdB inh	DUSP3 inh
O=C(Nc1nc(-c2cc(Cl)ccc2Cl)cs1)c1ccno1	·	·	-12.0	·	·	·
S=c1[nH]nc(Cc2cccs2)n1-c1ccccc1Cl	0.6	-0.3	-9.2	-5.7	-0.2	30.9
COc1cccc(-c2ccnc3[nH]n(-c4ccccc4)c(=O)c23)c1	2.8	i	0.1	9.6	0.8	51.0*
O=C(Nc1nc(-c2ccccn2)cs1)c1ccc(N2CCOCC2)nc1	·	·	94.8*	·	·	·
O=C(NCc1ccc(F)cc1)C1CCCN1C(=O)Nc1ccccc1 (stereo not drawn)	-5.2	-0.2	-11.7	-1.3	0.7	59.1*
COC(=O)CSc1nc2c(c(=O)n1C)SCC2	·	·	-22.0	·	·	·
O=C(Cn1c(=O)oc2ccccc21)N1CCOC(c2cc(Cl)cc(Cl)c2)C1 (stereo not drawn)	·	·	-9.0	·	·	·
O=C(O)c1[nH]c2ccccc2c1C(c1ccccc1)c1c(C(=O)O)[nH]c2ccccc12	2.2	-1.7	-3.1	18.4	2.0	2.3
Clc1ccc(CCNc2nc3ccccc3n3nnnc23)cc1	-7.9	·	-8.3	-3.0	1.8	50.0*
N#Cc1cnc(-c2ccccn2)nc1N	·	·	82.8*	·	·	·
O=C(c1cc2ccccc2oc1=O)N1CCOCC1	-0.8	0.4	-8.4	-9.7	0.4	15.0
O=C(NCCn1cnc2ccsc2c1=O)C1c2ccccc2Oc2ccccc21	·	·	-14.0	·	·	·
COc1ccc(OCc2cc(C(=O)NC(C)c3cnn(C)c3)no2)c(Cl)c1 (stereo not drawn)	-3.0	i	6.4	9.8	-1.4	1.1
Cc1nnsc1C(=O)N1C2CCC1c1cncnc1C2 (stereo not drawn)	·	·	-8.0	·	·	·
Cc1ccc(NC(=O)C(=O)NCc2cccs2)c([N+](=O)[O-])c1	·	·	56.0*	·	·	·
COc1cc(OC)cc(C(=O)Nc2cccc(NC(=O)c3ccccc3)c2)c1	-4.6	i	-8.2	23.2	-0.6	-2.2
CCOc1ccccc1NC1=NCC(=O)N1Cc1ccc(F)cc1	-2.1	i	-4.0	5.0	-7.6	53.4*
COc1ccccc1CNC(=O)CCn1cnc2c([nH]c3ccc(Br)cc32)c1=O	·	·	-6.0	·	·	·
CN(C(=O)N1CCN(c2ccccc2)CC1)c1ccccc1	·	·	-18.0	·	·	·
CCc1ccc2oc(-c3ccc(OC)cc3)cc(=Nc3c(C)n(C)n(-c4ccccc4)c3=O)c2c1	3.9	0.6	43.8*	-138.4	-3.6	48.4
Cc1cc(C)c(C)c(S(=O)(=O)N(C)C)c1C	·	·	-1.0	·	·	·
CC(C)CNC(=O)C(=O)NCC1CCCN1S(=O)(=O)c1cccs1 (stereo not drawn)	·	i	-4.5	4.4	13.1*	·
Cc1ccc(S(=O)(=O)N=C2C=C(Nc3ccc(O)cc3)C(=O)c3ccccc32)cc1	·	·	64.5*	·	·	·
Cc1ccccc1S(=O)(=O)Cc1ccc(C(=O)NCc2cccnc2)o1	-5.5	-0.4	-4.5	14.8	·	-15.7
CCC(C)NC(=O)Nc1ccccc1C (stereo not drawn)	3.8	i	-1.3	7.2	·	51.6*
SMILES	3CLpro inhibitor	Vc quorum ag	PriA SSB inh	CCHFV vOTU inh	TcdB inh	DUSP3 inh
O=C(c1ccc(Oc2ccc([N+](=O)[O-])cc2)cc1)N1CCCCCC1	-5.0	-0.1	11.8	0.8	0.4	12.6
CCOC(=O)Cn1nc(C)n(-c2ccc(Cl)cc2)c1=O	-2.2	0.3	1.3	-14.9	1.0	1.2
O=C(CCS(=O)(=O)c1ccccc1)Nc1ccccn1	-6.1	i	15.6	9.5	-0.1	59.7*
c1ccc(Nc2ccccn2)cc1	-1.2	i	-7.2	-8.8	·	12.9
O=C(c1ccco1)N1CCN(c2cc(C(F)(F)F)nc3ncnn23)CC1	1.7	-0.4	-9.2	0.1	·	51.7*
N=c1c2c(-c3ccccc3)c(-c3ccccc3)n(Cc3ccccc3)c2ncn1CCCn1ccnc1	-1.8	·	46.2*	11.2	·	28.7
COc1ccc(NC(=O)c2cn(-c3cc(N(C)C)ncn3)cn2)cc1Cl	·	·	-12.0	·	·	·
CN(C)CCNC(=O)NCC12CC3CC(CC(C3)C1)C2	·	·	2.0	·	·	·
Cc1c(Cl)cccc1-c1ccc(/C=N/n2cnnc2)o1	-3.1	27.3*	·	15.8	·	58.8*
